PubChem BioAssay (NCATS)
Inconclusive results are not listed. Active and inactive are the calls of the source. Unless noted, calls come from the whole dose curve; as a rule, active = well fitted curve in the direction sought with a large enough effect; inconclusive = small, poorly fitted or top-dose-only effect, or another doubt; inactive = no such curve, though single readings can be large; an effect the other way counts as inactive or inconclusive.

Key:
[1] = target: Lysosomal acid glucosylceramidase (Homo sapiens) (UniProt P04062); test: Glucocerebrosidase-p2 (AID 348; in the data active = potency below about 10 µM; note: potency is the fitted concentration of half-maximal effect); details: purified GBA, blue fluorogenic substrate, 40 min
How it was run: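 Compounds titrated from 0.6 nM upwards against 0.2 nM enzyme in pH 5.9 citric acid/KH2PO4, taurocholate, tween-20; blue fluorogenic substrate 80 uM, 40 min room temperature, stopped and read Ex 365/Em 440 for AC50.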

[2] = target: Cytochrome P450 1A2 (Homo sapiens) (UniProt P05177); test: p450-cyp1a2 (AID 410; calls by dose curve; note: potency is the fitted concentration of half-maximal effect)
How it was run: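 Inhibition was calculated relative to 57 uM furafylline (full inhibition). The reaction used human CYP1A2 at 20nM with Luciferin-ME at its Km, 100uM, driven by an NADPH-regenerating system for 60 min at room temperature.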

[3] = NFAT Signaling Pathway (AID 444; active = well fitted curve in either direction with a large enough effect, not every such curve was filed as active;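 note: carbachol stimulus at about its EC50 of 1 µM final; % is set by controls: 0 for no effect and ±100 for the full control effect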); details: Jurkat NFAT-bla M1, carbachol, beta-lactamase ratio, 5 h; at 7.69 µM (top of the series) unless noted
How it was run: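 Read-out: CCF4 FRET ratio (460 nm/530 nm) after 1 h RT dye loading, used for %activity and AC50 from titration series. Cells: Jurkat NFAT-β-lactamase/M1 line, treated with compound plus 1 uM carbachol for 5 h, 37 °C.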

[4] = target: Glucocorticoid receptor (Homo sapiens) (UniProt P04150); test: GR-GFP Redistribution (AID 450;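 active = compounds whose dose series gives a full or clear partial fitted curve of increased nuclear translocation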; note: potency is the fitted concentration of half-maximal effect); details: U2OS GR-GFP nuclear translocation, laser cytometry, 2 h
[5] = target: Glucocorticoid receptor (Homo sapiens) (UniProt P04150); test: GR-EFC Redistribution (AID 451; calls by dose curve; note: potency is the fitted concentration of half-maximal effect); details: CHO-K1 GR-EFC translocation, beta-gal luminescence, 2 h
How it was run: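 Translocation of GR-ED fusion to nuclear EA restores b-gal, read by luminescence after 1 h room-temperature detection. Engineered CHO-K1 biosensor cells, 1,000/well, exposed 2 h at 37 C to titrations up to 46 uM final.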

[6] = target: Mitogen-activated protein kinase 10 (Mus musculus) (UniProt Q61831); test: JNK3 AlphaScreen Assay (AID 530; active = well fitted curve in either direction with a large enough effect, not every such curve was filed as active;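 note: kinase came from lysate of stimulated human HepG2 cells; signal reports phosphorylation of biotinylated GST-cJun 1-79 at Ser73 with 10 µM ATP; % is set by controls: 0 for no effect and ±100 for the full control effect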)
How it was run: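 Room-temperature AlphaScreen kinase assay; pre-activated HepG2 lysate as JNK3 source, biotin-GST-cJun(1-79) substrate, 10 uM ATP, compound 15 min preincubation.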

[7] = target: 3',5'-cyclic-AMP phosphodiesterase 4B (Homo sapiens) (UniProt Q07343); test: qHTS Assay for Inhibitors of PDE-IV (AID 607; active = well fitted activation curve with a large enough effect in the main read-out, with a control signal flat, not every such curve was filed as active; note: % of control where 0% means no effect)
How it was run: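 Live HEK293 cells with a modified cyclic nucleotide-gated (CNG) channel report intracellular cAMP via membrane-potential dye fluorescence (ex 535/em 590 nm). Endogenous PDE-IV was targeted. Compounds were tested at up to 22.9 uM final; RO 20-1724 100 uM served as control.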

[8] = target: Cytochrome P450 3A4 (Homo sapiens) (UniProt P08684); test: qHTS Assay for Activators of Cytochrome P450 3A4 (AID 885); note: nearly all actives have a fitted effect of over 65% in size
How it was run: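 Quantitative HTS format: compounds preincubated with 20nM human CYP3A4 and Luciferin-PPXE substrate at KM, reaction started by NADPH regeneration, stopped after 60 min, luciferase luminescence read 20 min later.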

[9] = target: Cytochrome P450 2C19 (Homo sapiens) (UniProt P33261); test: qHTS Assay for Inhibitors and Substrates of Cytochrome P450 2C19 (AID 899); note: potency is the fitted concentration of half-maximal effect; nearly all actives have a fitted effect of over 60% in size
How it was run: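 Reactions contain 5nM enzyme, 10uM Luciferin-H EGE (KM) and 50mM KPO4; compound preincubates 10 min at 37C, NADPH regeneration starts turnover for 60 min. Luminescence after detection reagent gives activity.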

[10] = target: Dual specificity protein kinase CLK4 (Homo sapiens) (UniProt Q9HAZ1); test: qHTS Assay for Inhibitors of CDC-like Kinase 4 (Kinase-Glo Assay) (AID 1770); note: potency is the fitted concentration of half-maximal effect; nearly all actives have a fitted effect of over 65% in size
How it was run: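 Inhibition was judged from remaining ATP, measured by Ultra-Glo luciferase bioluminescence after Clk4 (25 nM) had acted on RS peptide at 1 uM ATP for 4.5 hours, room temperature.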

[11] = target: Dual specificity protein kinase CLK4 (Homo sapiens) (UniProt Q9HAZ1); test: qHTS Assay for Inhibitors of CDC-like Kinase 4 (ADP-Glo Assay) (AID 1771); note: potency is the fitted concentration of half-maximal effect; nearly all actives have a fitted effect of over 70% in size
How it was run: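 Kinase reaction: Clk4 at 25 nM, RS repeat peptide substrate at 100 uM, ATP at 1 uM, 1 hr, room temperature. Product ADP detected as luciferase signal via ADP-Glo.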

[12] = target: Dual specificity protein kinase CLK4 (Homo sapiens) (UniProt Q9HAZ1); test: qHTS Assay for Inhibitors of CDC-like Kinase 4 (ADP-FP Assay) (AID 1795); note: potency is the fitted concentration of half-maximal effect; nearly all actives have a fitted effect of over 60% in size
How it was run: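 Inhibition of ADP formation by 6.25 nM Clk4 is measured using 1 uM ATP and 100 uM RS repeat peptide over one hour. Produced ADP displaces a fluorescent tracer from antibody, lowering polarization.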

[13] = target: Ubiquitin carboxyl-terminal hydrolase 1 (Homo sapiens) (UniProt O94782); test: Inhibitors of USP1/UAF1: Pilot qHTS (AID 504865);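 note: rhodamine fluorescence freed from ubiquitin-rhodamine substrate followed over time; top concentration of the series differs between compounds; % is set by controls: 0 for no effect and ±100 for the full control effect; nearly all actives have a fitted effect of over 35% in size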
How it was run: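 Kinetic fluorescence assay: 1nM USP1/UAF1, 15 min compound preincubation, then 150nM Ub-Rho; 480/540 nm.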

[14] = target: Calcium and integrin-binding protein 1 (Homo sapiens) (UniProt Q99828); test: Primary qHTS for Identification of Calcium Integrin Binding Protein 1 (CIB1) Competitor (AID 1508620);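 note: GST tagged CIB1 binding a fluorescein labelled alphaIIb integrin peptide tracer; top concentration of the series differs between compounds; % is set by controls: 0 for no effect and ±100 for the full control effect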
How it was run: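 CIB1-GST (1 uM final) and compound incubated 15 min at room temperature before adding FITC-alphaIIb peptide tracer (100 nM final). Competition for binding read by fluorescence polarization (ex 480, em 540) after another 15 min at room temperature.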

[15] = Primary qHTS for small molecule stabilizers of the endoplasmic reticulum resident proteome: Secreted ER Calcium Modulated Protein (SERCaMP) assay (AID 1508630); note: % is set by controls: 0 for no effect and ±100 for the full control effect
How it was run: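 GLuc-SERCaMP-expressing SH-SY5Y cells, pretreated 16 h with compound, are challenged with thapsigargin to empty ER calcium stores; after 4 h, coelenterazine is added directly to the medium and luminescence is imaged.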

Chain of Calcium and integrin-binding protein 1 (Homo sapiens) (Q99828 whole entry, looked up): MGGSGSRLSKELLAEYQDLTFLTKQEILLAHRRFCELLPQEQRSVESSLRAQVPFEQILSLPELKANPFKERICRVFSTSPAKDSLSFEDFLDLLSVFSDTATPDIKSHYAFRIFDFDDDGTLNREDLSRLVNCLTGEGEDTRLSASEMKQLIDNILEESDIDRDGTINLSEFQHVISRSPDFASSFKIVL
Chain of Dual specificity protein kinase CLK4 (Homo sapiens) (Q9HAZ1 whole entry, looked up): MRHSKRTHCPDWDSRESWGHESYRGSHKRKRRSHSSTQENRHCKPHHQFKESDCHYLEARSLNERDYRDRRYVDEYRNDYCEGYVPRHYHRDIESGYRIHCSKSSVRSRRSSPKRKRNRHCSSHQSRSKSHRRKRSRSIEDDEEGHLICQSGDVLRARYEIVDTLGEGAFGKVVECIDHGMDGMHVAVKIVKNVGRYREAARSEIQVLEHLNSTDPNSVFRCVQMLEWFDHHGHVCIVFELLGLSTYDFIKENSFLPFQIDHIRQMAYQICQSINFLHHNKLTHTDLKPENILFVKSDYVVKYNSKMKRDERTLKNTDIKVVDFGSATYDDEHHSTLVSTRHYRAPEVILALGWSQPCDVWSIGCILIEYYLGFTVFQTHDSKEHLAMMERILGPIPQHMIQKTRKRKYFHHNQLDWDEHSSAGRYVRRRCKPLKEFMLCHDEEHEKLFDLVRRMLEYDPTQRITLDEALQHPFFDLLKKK
Chain of Glucocorticoid receptor (Homo sapiens) (P04150 whole entry, looked up, the tested form may be a part): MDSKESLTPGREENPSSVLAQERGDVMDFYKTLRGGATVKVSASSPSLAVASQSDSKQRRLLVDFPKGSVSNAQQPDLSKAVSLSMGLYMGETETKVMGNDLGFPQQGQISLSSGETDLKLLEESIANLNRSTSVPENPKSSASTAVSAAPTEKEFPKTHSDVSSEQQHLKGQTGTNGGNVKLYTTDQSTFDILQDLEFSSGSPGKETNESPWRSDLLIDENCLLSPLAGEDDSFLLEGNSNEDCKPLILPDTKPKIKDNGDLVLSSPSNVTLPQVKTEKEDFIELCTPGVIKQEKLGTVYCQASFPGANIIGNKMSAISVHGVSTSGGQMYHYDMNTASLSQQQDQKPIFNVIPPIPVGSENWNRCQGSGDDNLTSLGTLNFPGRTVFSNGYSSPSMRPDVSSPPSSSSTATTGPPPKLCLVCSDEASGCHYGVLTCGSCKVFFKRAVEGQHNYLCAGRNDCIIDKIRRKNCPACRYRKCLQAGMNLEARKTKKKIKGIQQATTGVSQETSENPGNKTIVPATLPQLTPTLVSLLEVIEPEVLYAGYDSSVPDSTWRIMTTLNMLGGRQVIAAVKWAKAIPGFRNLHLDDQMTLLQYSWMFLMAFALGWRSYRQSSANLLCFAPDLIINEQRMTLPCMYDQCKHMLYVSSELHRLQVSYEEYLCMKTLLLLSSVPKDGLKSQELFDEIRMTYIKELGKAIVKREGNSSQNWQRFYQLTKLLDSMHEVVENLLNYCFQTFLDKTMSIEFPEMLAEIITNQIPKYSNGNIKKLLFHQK
Chain of 3',5'-cyclic-AMP phosphodiesterase 4B (Homo sapiens) (Q07343 whole entry, looked up): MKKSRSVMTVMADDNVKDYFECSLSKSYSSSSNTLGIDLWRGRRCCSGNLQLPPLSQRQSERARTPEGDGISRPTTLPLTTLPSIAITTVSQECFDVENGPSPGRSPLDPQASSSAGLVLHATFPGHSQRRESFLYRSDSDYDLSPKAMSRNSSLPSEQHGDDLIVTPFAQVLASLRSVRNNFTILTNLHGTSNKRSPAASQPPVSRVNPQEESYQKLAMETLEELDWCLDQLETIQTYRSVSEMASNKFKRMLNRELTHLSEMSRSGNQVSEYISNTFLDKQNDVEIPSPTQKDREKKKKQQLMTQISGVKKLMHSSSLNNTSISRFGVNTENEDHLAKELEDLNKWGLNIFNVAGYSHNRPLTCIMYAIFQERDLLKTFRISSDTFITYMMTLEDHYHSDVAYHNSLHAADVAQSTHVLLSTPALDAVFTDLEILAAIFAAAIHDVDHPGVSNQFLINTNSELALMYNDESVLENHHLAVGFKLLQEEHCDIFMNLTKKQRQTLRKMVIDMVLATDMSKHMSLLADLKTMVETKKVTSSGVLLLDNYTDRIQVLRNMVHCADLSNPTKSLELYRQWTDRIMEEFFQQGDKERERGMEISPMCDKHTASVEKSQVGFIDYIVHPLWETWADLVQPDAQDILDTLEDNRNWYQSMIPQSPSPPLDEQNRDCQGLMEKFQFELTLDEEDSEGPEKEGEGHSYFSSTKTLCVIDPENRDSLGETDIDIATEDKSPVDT
Chain of Cytochrome P450 2C19 (Homo sapiens) (P33261 whole entry, looked up): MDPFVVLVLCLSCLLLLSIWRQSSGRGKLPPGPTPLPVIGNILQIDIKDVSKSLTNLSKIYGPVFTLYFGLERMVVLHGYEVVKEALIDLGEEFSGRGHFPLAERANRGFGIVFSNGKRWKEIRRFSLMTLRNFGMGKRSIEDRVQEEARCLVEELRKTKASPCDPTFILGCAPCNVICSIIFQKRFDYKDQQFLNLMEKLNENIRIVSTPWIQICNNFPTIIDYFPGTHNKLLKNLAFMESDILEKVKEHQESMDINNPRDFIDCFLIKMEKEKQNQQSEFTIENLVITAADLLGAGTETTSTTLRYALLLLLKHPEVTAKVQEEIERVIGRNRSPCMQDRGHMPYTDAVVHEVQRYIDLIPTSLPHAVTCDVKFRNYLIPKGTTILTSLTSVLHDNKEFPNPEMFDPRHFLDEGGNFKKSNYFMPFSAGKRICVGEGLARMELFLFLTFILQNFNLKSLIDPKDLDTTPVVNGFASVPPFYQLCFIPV
Chain of Lysosomal acid glucosylceramidase (Homo sapiens) (P04062 whole entry, looked up): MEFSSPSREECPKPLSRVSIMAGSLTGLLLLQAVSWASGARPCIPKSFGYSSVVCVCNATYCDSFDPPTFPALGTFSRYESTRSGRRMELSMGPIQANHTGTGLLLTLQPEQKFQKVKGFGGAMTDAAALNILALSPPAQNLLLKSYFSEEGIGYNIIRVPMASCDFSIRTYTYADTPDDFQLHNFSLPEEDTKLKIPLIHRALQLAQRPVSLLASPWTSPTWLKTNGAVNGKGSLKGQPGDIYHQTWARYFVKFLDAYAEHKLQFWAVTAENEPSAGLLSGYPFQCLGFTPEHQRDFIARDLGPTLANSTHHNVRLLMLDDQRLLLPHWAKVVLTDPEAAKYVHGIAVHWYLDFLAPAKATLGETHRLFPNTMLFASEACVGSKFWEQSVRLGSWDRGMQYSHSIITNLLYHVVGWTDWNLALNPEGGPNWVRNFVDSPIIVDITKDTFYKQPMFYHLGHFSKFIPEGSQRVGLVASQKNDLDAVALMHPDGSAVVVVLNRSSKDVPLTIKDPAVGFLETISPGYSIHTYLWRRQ
Chain of Cytochrome P450 1A2 (Homo sapiens) (P05177 whole entry, looked up): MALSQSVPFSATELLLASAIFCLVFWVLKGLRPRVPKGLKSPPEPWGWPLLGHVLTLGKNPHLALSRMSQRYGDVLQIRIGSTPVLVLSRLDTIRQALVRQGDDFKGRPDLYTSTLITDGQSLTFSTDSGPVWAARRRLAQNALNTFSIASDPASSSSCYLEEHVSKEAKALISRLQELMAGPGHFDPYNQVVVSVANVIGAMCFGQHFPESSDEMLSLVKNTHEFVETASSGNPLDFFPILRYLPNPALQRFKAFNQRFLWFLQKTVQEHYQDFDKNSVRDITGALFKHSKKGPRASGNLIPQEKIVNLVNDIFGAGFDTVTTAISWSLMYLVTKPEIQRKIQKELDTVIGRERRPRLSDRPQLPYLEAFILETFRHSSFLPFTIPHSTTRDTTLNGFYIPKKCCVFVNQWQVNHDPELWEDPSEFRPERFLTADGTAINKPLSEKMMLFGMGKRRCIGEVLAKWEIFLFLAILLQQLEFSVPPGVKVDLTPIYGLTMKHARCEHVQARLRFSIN
Chain of Ubiquitin carboxyl-terminal hydrolase 1 (Homo sapiens) (O94782 whole entry, looked up): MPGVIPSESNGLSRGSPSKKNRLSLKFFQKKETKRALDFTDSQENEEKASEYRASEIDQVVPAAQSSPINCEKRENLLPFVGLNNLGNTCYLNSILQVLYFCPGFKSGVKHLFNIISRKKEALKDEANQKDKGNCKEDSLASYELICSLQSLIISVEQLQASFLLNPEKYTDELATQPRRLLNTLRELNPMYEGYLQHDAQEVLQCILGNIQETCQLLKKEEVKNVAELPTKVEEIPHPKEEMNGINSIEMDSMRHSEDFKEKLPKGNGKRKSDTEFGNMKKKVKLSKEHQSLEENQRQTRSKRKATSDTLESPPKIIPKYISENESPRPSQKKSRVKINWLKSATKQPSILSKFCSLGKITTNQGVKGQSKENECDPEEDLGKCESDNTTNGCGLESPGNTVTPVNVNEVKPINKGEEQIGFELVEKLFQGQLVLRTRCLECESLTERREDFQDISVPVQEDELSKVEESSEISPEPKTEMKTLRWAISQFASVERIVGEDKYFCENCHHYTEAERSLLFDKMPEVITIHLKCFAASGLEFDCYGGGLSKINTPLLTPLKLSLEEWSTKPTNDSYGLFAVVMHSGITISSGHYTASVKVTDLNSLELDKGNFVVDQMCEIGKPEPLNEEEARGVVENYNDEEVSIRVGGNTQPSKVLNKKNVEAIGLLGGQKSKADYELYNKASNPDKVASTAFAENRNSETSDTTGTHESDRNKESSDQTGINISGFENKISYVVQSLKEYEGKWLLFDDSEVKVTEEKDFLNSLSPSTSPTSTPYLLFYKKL
Chain of Cytochrome P450 3A4 (Homo sapiens) (P08684 whole entry, looked up): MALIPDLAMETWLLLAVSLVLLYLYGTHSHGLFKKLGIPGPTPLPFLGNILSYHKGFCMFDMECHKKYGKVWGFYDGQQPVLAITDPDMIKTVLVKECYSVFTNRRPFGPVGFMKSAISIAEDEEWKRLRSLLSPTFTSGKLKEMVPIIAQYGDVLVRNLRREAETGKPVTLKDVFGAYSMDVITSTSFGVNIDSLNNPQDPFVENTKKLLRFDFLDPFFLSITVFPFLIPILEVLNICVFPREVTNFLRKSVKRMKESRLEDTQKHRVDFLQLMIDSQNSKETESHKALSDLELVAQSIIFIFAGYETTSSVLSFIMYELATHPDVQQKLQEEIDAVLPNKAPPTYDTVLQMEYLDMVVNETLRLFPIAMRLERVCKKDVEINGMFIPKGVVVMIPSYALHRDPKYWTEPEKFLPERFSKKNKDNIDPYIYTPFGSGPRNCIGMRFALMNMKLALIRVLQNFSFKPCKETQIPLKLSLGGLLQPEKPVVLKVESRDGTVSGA

COc1cccc(-c2ccc3ncnc(NCc4cccnc4)c3c2)c1
active: Potency [2] 251 nM | Potency [9] 12.6 nM | Potency [10] 2820 nM | Potency [11] 2820 nM | Potency [12] 1580 nM
inactive: Potency [1] > 11400 nM | activity change, negative = inhibition [3] 9.62% | Potency [4] > 46000 nM | Potency [5] > 46000 nM | outcome [6] | Potency [7] | Potency [8] | Potency [13] | Potency [14] | Potency [15]

CC(C)(C)c1ccc(C(=O)Nc2ccc(-c3nc4ccccc4[nH]3)cc2)cc1
inactive: Potency [14]

Cc1ccc(-c2ccc(=O)n(CC(=O)N(C)C(C)C(C)C)n2)cc1 (centres undefined)
inactive: Potency [14]

CC(=O)Nc1sc2c(c1-c1ccc(C#N)cc1)CCNC2
inactive: Potency [14]

COc1cc(O)c(C(CC(=O)N2CCC(Cc3ccccc3)CC2)c2ccc3c(c2)OCO3)c(OC)c1 (centres undefined)
inactive: Potency [14]
